Source: PubChem BioAssay (Tox21)
Inconclusive results are not listed. The source holds several records for some structures; these can differ, active in one and inactive in another. The source made the active and inactive calls. Unless noted, calls come from the whole dose curve; as a rule, active = well fitted curve in the direction sought with a large enough effect in the repeat runs; inconclusive = weak or mixed curves; inactive = no such curve, though single readings can be large; an effect the other way counts as inactive or inconclusive.

Legend:
[1] = molecular target: Retinoic acid receptor RXR-alpha (Homo sapiens) (UniProt P19793); assay: qHTS assay to identify small molecule agonists of the RXR signaling pathway (AID 1159527; calls by dose curve; note: nearly all actives have a fitted effect of over 35% in size)
Method in brief: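 GeneBLAzer RXR-alpha-UAS-bla HEK 293T cells in 2% charcoal-stripped FBS medium were exposed to compounds for 16 hr at 37 C in agonist mode. Beta-lactamase reporter read as 460/530 nm FRET ratio after 2 hr substrate loading.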

[2] = qHTS assay to identify small molecule agonists of the RXR signaling pathway - cell viability counter screen (AID 1159529); note: nearly all actives have a fitted effect of over 50% in size; note: potency is the fitted concentration of half-maximal effect
Method in brief: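 RXR-alpha-UAS-bla HEK 293T cells in medium with 2% charcoal-stripped FBS were pre-incubated 5 hr, then compound-treated 16 hr at 37 C. Viability was read by CellTiter-Glo luminescence in the same wells as the beta-lactamase assay, with tetraoctyl ammonium bromide as positive control.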

[3] = qHTS assay to identify small molecule antagonists of the retinoid acid receptor (RAR) signaling pathway - cell viability counter screen (AID 1159551); note: nearly all actives have a fitted effect of over 35% in size
Method in brief: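 Cytotoxicity counter screen in C3RL4 cells: 6 h compound exposure with 1 uM retinol (final), viability from cellular ATP by luminescence.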

[4] = qHTS assay to identify small molecule antagonists of the estrogen related receptor (ERR) signaling pathway from Tox21 library - cell viability counter screen (AID 1224834); note: nearly all actives have a fitted effect of over 30% in size
Method in brief: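 Cytotoxicity of test substances is gauged in the same ERR cells used for the antagonist screen, after 17.5 h of compound treatment at 37 C, by CellTiter-Fluor fluorescence measured after 30 min.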

[5] = molecular target: Luciferin 4-monooxygenase (Photinus pyralis) (UniProt P08659); assay: qHTS assay to identify small molecule inhibitors of firefly luciferase (AID 1224835); note: series mostly up to about 120 µM; nearly all actives have a fitted effect of over 25% in size
Method in brief: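 Quantitative HTS format; KM concentrations of both substrates. Purified P. pyralis FLuc activity quantified from luminescence images.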

[6] = qHTS assay to identify small molecule agonists of the constitutive androstane receptor (CAR) signaling pathway - cell viability counter screen (AID 1224836); note: nearly all actives have a fitted effect of over 45% in size; note: potency is the fitted concentration of half-maximal effect
Method in brief: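 HepG2 cells stably carrying hCAR and a CYP2B6-2.2kb reporter; 15-concentration compounds plus PK11195 (final 0.75 uM), 23 hr at 37 C/5% CO2. Viability read by CellTiter-Fluor fluorescence.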

[7] = qHTS assay to identify small molecule antagonists of the constitutive androstane receptor (CAR) signaling pathway - cell viability counter screen (AID 1224837); note: series mostly up to about 92 µM; nearly all actives have a fitted effect of over 45% in size
Method in brief: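 Multiplexed cytotoxicity read-out for the CAR antagonist screen: double-stable HepG2-CYP2B6-hCAR cells co-treated with 50 nM CITCO (final) and compound over 15 concentrations, incubated 23 hr, then assessed by CellTiter-Fluor fluorescence.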

[8] = qHTS assay to identify small molecule antagonists of the estrogen related receptor signaling pathway with the pleiotropic PPARgamma coactivator (PGC) from Tox21 10K library - cell viability counter screen (AID 1224840; active = well fitted cell-killing curve with a large enough effect in the repeat runs, not every such curve was filed as active; note: nearly all actives have a fitted effect of over 40% in size)
Method in brief: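 Step one, plate 2,000 PGC/ERR cells per well; step two, incubate 6 h at 37 C/5% CO2; step three, pin-transfer compounds; step four, incubate 17.5 h; step five, add CellTiter-Fluor and read fluorescence after 30 min.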

[9] = qHTS assay to identify small molecule antagonists of the estrogen related receptor signaling pathway with the pleiotropic PPARgamma coactivator (PGC) from Tox21 10K library (AID 1224841; call rule not given here; note: series mostly up to about 92 µM; actives are mostly falling curves and most rising ones were filed inactive; nearly all actives have a fitted effect of over 50% in size)
Method in brief: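 Antagonism in this quantitative HTS is taken from loss of luciferase signal in PGC/ERR cells. Cells (2,000/well) are treated with compounds in DMSO after a 6 h settling period and read by One-Glo luminescence after 18 h.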

[10] = qHTS assay to identify small molecule agonists of the estrogen related receptor signaling pathway with the pleiotropic PPARgamma coactivator (PGC) from Tox21 10K library (AID 1224842); note: nearly all actives have a fitted effect of over 15% in size; note: potency is the fitted concentration of half-maximal effect
Method in brief: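 PGC/ERR reporter cells (NTP line) were seeded 2,000 per well, rested 6 h at 37 C/5% CO2, then pin-dosed with compounds in DMSO for 18 h at 37 C; luciferase read by One-Glo luminescence after 30 min at room temperature.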

[11] = qHTS assay to identify small molecule agonists of the retinoic acid receptor (RAR) signaling pathway (AID 1159553)
Method in brief: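 Agonist activity was scored in C3RL4 cells bearing a retinoic acid response element luciferase construct. Cells were treated with compounds for 6 hr at 37 C, and luciferase signal was measured as luminescence.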

[12] = molecular target: Nuclear receptor subfamily 1 group I member 3 (Homo sapiens) (UniProt Q14994); assay: qHTS assay to identify small molecule antagonists of the constitutive androstane receptor (CAR) signaling pathway (AID 1224838); note: nearly all actives have a fitted effect of over 40% in size
Method in brief: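 Compounds were titrated across 15 concentrations onto HepG2 cells double-stably expressing hCAR and a CYP2B6-2.2kb reporter, together with 50 nM CITCO (final). After 24 h at 37 C, luciferase activity was measured by luminescence.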

[13] = molecular target: Nuclear receptor subfamily 1 group I member 3 (Homo sapiens) (UniProt Q14994); assay: qHTS assay to identify small molecule agonists of the constitutive androstane receptor (CAR) signaling pathway (AID 1224839);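 note: HepG2 cells stably carrying human CAR and a CYP2B6 luciferase reporter; series mostly up to about 92 µM; nearly all actives have a fitted effect of over 15% in size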
Method in brief: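 HepG2 cells stably co-transfected with hCAR and a CYP2B6-2.2kb luciferase reporter; compounds at 15 concentrations with 0.75 uM PK11195 present. After 24 hr at 37 C, luciferase read by ONE-Glo luminescence.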

[14] = qHTS assay to identify small molecule antagonists of the retinoic acid receptor (RAR) signaling pathway (AID 1159552; note: nearly all actives have a fitted effect of over 50% in size)
Method in brief: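 Retinol signaling pathway inhibitors screened in C3RL4 RARE-luciferase reporter cells seeded overnight at 37 C, then compounds added with 1 uM (final) retinol as pathway substrate. After 6 hr at 37 C, luciferase luminescence read after 30 min at room temperature.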

[15] = qHTS assay to identify small molecule antagonists of the estrogen related receptor (ERR) signaling pathway - cell viability counter screen (AID 1224818);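 note: series mostly up to about 46 µM; viability measured after 17.5 h of compound exposure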
Method in brief: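 Cells carrying the ERR pathway reporter were seeded and incubated for 6 hours before compound addition. After a 17.5-hour exposure at 37 C, live-cell protease activity was measured by CellTiter-Fluor fluorescence following 30 minutes of incubation.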

[16] = qHTS assay to identify small molecule antagonists of the estrogen related receptor (ERR) signaling pathway (AID 1224819;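 note: luminescence from an ERR-driven luciferase reporter measured with One-Glo reagent; series mostly up to about 46 µM; nearly all actives have a fitted effect of over 50% in size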)
Method in brief: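 Compounds dissolved in DMSO were pin-transferred onto ERR cells that had been plated 6 h earlier, and cells were then incubated 18 h at 37 C; signal was luciferase luminescence via One-Glo.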

[17] = qHTS assay to identify small molecule agonists of the estrogen related receptor (ERR) signaling pathway (AID 1224820)
Method in brief: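 Quantitative HTS of the LOPAC library used NTP ERR reporter cells treated 18 h at 37 C. Signal is luminescence after One-Glo addition and a 30 min room-temperature incubation.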

[18] = test system: estrogen-related receptor alpha (ERRalpha) with PGC-1alpha coactivator, human; assay: qHTS assay to identify small molecule antagonists of the estrogen related receptor signaling pathway with the pleiotropic PPARgamma coactivator (PGC) (AID 1224821; calls by dose curve)
Method in brief: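 Quantitative HTS for antagonism: PGC/ERR cells received compounds after 6 h attachment and were incubated 18 h at 37 C, with luminescence (One-Glo) as the endpoint.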

[19] = qHTS assay to identify small molecule antagonists of the estrogen related receptor signaling pathway with the pleiotropic PPARgamma coactivator (PGC) cell viability counter screen (AID 1224822;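 note: series mostly up to about 46 µM; viability read after 17.5 h compound exposure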)
Method in brief: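 Seed PGC/ERR cells (2,000/well); incubate 6 h at 37 C/5% CO2; pin-transfer compounds in DMSO; incubate 17.5 h at 37 C; add CellTiter-Fluor; after 30 min read fluorescence.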

[20] = qHTS assay to identify small molecule agonists of the estrogen related receptor signaling pathway with the pleiotropic PPARgamma coactivator (PGC) (AID 1224823)
Method in brief: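 Cell-based luciferase assay in the NTP-supplied PGC/ERR line, 2,000 cells/well; 18 h compound exposure at 37 C, luminescence after One-Glo.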

Measured: Potency

Chain of Retinoic acid receptor RXR-alpha (Homo sapiens) (P19793 whole entry, looked up): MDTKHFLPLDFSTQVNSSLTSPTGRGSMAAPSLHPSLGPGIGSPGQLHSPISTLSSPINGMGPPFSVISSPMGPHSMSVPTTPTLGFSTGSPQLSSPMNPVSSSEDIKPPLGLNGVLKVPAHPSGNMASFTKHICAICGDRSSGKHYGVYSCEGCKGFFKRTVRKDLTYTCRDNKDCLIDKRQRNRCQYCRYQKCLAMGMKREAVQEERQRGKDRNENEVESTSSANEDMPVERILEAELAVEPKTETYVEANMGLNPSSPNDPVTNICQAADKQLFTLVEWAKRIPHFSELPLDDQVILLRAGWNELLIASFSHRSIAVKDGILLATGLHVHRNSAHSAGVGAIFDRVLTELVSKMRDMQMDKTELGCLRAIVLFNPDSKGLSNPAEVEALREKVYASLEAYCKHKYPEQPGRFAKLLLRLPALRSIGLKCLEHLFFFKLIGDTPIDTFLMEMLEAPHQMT
Chain of Luciferin 4-monooxygenase (Photinus pyralis) (P08659 whole entry, looked up): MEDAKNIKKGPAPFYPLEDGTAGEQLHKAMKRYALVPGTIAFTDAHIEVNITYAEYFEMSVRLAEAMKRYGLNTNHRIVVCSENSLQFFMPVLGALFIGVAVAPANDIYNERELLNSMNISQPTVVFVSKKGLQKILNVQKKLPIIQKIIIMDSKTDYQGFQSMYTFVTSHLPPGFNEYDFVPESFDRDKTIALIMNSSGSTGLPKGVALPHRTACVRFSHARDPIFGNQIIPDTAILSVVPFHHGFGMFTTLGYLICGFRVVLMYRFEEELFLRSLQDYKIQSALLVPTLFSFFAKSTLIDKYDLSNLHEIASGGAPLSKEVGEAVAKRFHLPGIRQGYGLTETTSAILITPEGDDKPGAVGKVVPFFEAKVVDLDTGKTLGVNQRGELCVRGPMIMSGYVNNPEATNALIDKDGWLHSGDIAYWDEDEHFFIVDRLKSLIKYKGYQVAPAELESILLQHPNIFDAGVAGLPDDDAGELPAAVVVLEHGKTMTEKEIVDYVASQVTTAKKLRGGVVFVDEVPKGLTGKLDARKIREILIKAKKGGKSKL
Chain of Nuclear receptor subfamily 1 group I member 3 (Homo sapiens) (Q14994 whole entry, looked up): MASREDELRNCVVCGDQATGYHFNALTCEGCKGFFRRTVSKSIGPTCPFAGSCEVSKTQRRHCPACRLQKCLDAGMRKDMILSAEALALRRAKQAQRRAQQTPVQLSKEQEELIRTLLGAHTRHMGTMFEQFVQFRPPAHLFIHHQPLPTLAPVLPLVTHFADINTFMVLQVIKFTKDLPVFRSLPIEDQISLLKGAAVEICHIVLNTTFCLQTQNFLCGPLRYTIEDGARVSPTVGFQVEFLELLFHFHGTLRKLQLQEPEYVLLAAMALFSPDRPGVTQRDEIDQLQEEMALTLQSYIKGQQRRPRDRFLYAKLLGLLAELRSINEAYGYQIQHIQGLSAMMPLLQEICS

CC1Sc2c(C(=O)O)c(=O)c3cc(F)c(N4CCNCC4)cc3n21 (configuration not stated)
inactive: [1] | [2] | [3] | [4] | [5] | [6] | [7] | [8] | [9] | [10]

Clc1cc(Cl)c(Cl)c(Cl)c1
inactive: [1] | [2] | [3] | [11] | [4] | [5] | [6] | [7] | [12] | [13] | [8]

ClCc1ccccc1
inactive: [1] | [2] | [3] | [11] | [4] | [5] | [6] | [7] | [12] | [8]

CCC(Br)(CC)C(=O)NC(N)=O
inactive: [1] | [2] | [3] | [14] | [4] | [5] | [6] | [7] | [12] | [8]

CCCCNP(N)(N)=S
inactive: [1] | [2] | [3] | [4] | [5] | [6] | [7] | [8]

CC(=O)[C@H]1CC[C@H]2[C@@H]3CC[C@H]4C[C@](C)(O)CC[C@]4(C)[C@H]3CC[C@]12C
inactive: [1] | [2] | [3] | [15] | [16] | [17] | [18] | [19] | [20] | [4] | [5] | [6] | [7] | [12] | [13] | [8] | [9] | [10]

N#C/C(N)=C(/N)C#N
inactive: [1] | [2] | [3] | [14] | [4] | [5] | [6] | [7] | [12] | [8] | [9] | [10]

Brc1ccc(Oc2ccccc2)cc1
inactive: [1] | [3] | [4] | [5] | [6] | [8] | [9]
31.7 µM (active) and inactive: [2]
885 nM (active) and inactive: [10]

C=CC(=O)OCC(C)C
inactive: [1] | [2] | [3] | [4] | [5] | [6] | [12] | [13] | [8] | [9] | [10]

ClCCCCBr
inactive: [1] | [2] | [3] | [11] | [4] | [5] | [6] | [7] | [12] | [13] | [8]

N#CCc1ccccc1
inactive: [1] | [2] | [3] | [14] | [4] | [5] | [6] | [7] | [12] | [13] | [8]

CC/C(=N\OC/C=C/Cl)C1=C(O)CC(C2CCOCC2)CC1=O (configuration not stated)
inactive: [1] | [2] | [3] | [4] | [5] | [6] | [7] | [12] | [13] | [8] | [9] | [10]

CC(Cl)C(C)Cl (configuration not stated)
inactive: [1] | [2] | [3] | [14] | [4] | [5] | [6] | [8] | [9] | [10]

CC(C)(Cl)[N+](=O)[O-]
inactive: [1] | [2] | [3] | [14] | [4] | [5] | [6] | [7] | [12] | [13] | [8] | [10]

C[C@H]1CNCCc2ccc(Cl)cc21
inactive: [1] | [2] | [3] | [11] | [4] | [5] | [6] | [7] | [12] | [8] | [9] | [10]

NNC(=O)c1cccnc1
inactive: [1] | [2] | [3] | [14] | [4] | [5] | [6] | [12] | [8]

C=CC(C)=O
inactive: [1] | [2] | [3] | [4] | [5] | [6] | [7] | [8] | [9] | [10]

CCOP(=O)(OCC)SCCSCC
inactive: [1] | [2] | [3] | [4] | [5] | [6] | [7] | [8] | [9] | [10]

ClC=C(Cl)Cl
inactive: [1] | [2] | [3] | [4] | [5] | [6] | [7] | [12] | [8] | [9] | [10]

O=[N+]([O-])c1ccccc1CCl
inactive: [1] | [2] | [3] | [4] | [5] | [6] | [12] | [13] | [8]

C=COC(C)=O
inactive: [1] | [2] | [3] | [11] | [4] | [5] | [6] | [7] | [12] | [13] | [8]

NC(=O)C(Cl)(Cl)Cl
inactive: [1] | [2] | [3] | [11] | [4] | [5] | [6] | [7] | [12] | [8]

Clc1cc(C(Cl)(Cl)Cl)cnc1Cl
active: [6] 43.3 µM
inactive: [1] | [2] | [3] | [14] | [4] | [5] | [8] | [9] | [10]
